Measured values published in PubChem BioAssay (Tox21).
“And” between values parts separate entries of the source, which are not always exact repeats. Equal entries are not always repeated. Records with an inconclusive call do not appear. Entries that show only a call come without a potency. The source holds several records for some structures; these can differ, active in one and inactive in another. The source made the active and inactive calls. The call rests on the fitted dose curve; in most records, active means well fitted cell-killing curve with a large enough effect in the repeat runs; inconclusive means weak or mixed curves, or effect the other way; inactive means no such curve, though single readings can be large or run the other way.

assay: Caspase-3/7 induction in CHO-K1 cells by small molecules, qHTS cell viability counter screen (AID 1346979); settings: CellTiter-Fluor fluorescence, 17 h; series mostly up to 92.4 µM; further: nearly all actives have a fitted effect of over 35% in size
From the text: National Center for Advancing Translational Sciences [NCATS]
NIH Chemical Genomics Center [NCGC]
U.S. Environmental Protection Agency [EPA]
National Institutes of Environmental Health Sciences [NIEHS]
National Toxicology Program [NTP]
U.S. Food and Drug Administration [FDA]
Apoptosis is a process of programmed cell death and plays a central role in the development of multicellular organisms. It is a highly regulated process and induces cell death by activating caspases, which are the members of cysteine aspartic acid-specific protease (caspase) family. Caspases involved in apoptosis are classified by their mechanism of action as initiator caspases (caspase-2, -8, -9 and -10) and executioner caspases (caspase-3, -6, and -7). Inhibition of apoptosis results in number of cancers, autoimmune diseases, inflammatory diseases and viral infection. To identify small molecule compounds that induce apoptosis, a homogeneous, luminescent Caspase-Glo 3/7 assay was used. Wild type CHO-K1 cells were used to screen Tox21 libraries for identifying caspase-3/7 activity inducers. Also cytotoxicity of the compounds was tested in parallel by measuring the cell viability using CellTiter-Fluor assay system in the same wells.
Tox21 Assay Protocol Summary:
CHO-K1 cells were dispensed at 1,500 per well in 5uL of culture medium into white solid bottom 1536-well plates (Corning Life Sciences, Corning, NY) using a Multidrop Combi (Thermo Scientific, Waltham, MA) dispenser. The assay plates were incubated at 37 C and 5% CO2 for 5hr, and then 23nL of compounds dissolved in DMSO and positive control were transferred using a Pintool station (Wako, San Diego, CA). The assay plates were incubated at 37C and 5% CO2 for 17hr. For cytotoxicity read, after 16hr incubation at 37C, 1uL CellTiter-Fluor reagent (Promega Corporation, Madison, WI) was added to each well of the assay plates using Flying Reagent Dispenser (FRD, Aurora Discovery, San Diego, CA). After 1hr incubation at 37C and 5% CO2, the fluorescence signal was quantified using a ViewLux plate reader (PerkinElmer, Shelton, CT).
Potency means the concentration at half of the fitted maximal effect.

**Q.** Which Potency does the source give for `Cc1ccc2oc(=O)ccc2c1` here?
**A.** inactive

**Q.** Which Potency does the source give for `CCCCCC/C(C=O)=C\c1ccccc1` here?
**A.** inactive

**Q.** Which Potency does the source give for `c1ccc2scnc2c1` here?
**A.** inactive

**Q.** For `CCN(CC)CCCC(C)Nc1ccnc2cc(Cl)ccc12` (stereo not given), which activity change, negative = cytotoxicity is on record?
**A.** -0.939% [at 8.39 µM] (inactive) and -3.64% [at 19 µM] (inactive)

**Q.** Which Potency does the source give for `O=C(O)c1ccccc1C(c1ccc(O)cc1)c1ccc(O)cc1` here?
**A.** inactive

**Q.** Which Potency does the source give for `O=c1[nH]c(=O)n([C@H]2CCCO2)cc1F` here?
**A.** inactive

**Q.** With `CN(C)CCOCCN(C)C` as the molecule, how does the Potency read?
**A.** inactive

**Q.** With `CC(=O)c1ccccc1` as the molecule, how does the Potency read?
**A.** inactive

**Q.** For `C=C(C)C(=O)O[C@H]1C[C@@H]2CC[C@@]1(C)C2(C)C`, which Potency is on record?
**A.** inactive

**Q.** Which Potency does the source give for `c1ccc(OCCOc2ccccc2)cc1` here?
**A.** inactive

**Q.** Which Potency does the source give for `CCCCC(CC)COC(=O)CCCCC(=O)OCC(CC)CCCC` (stereo not given) here?
**A.** inactive

**Q.** With `Cc1cccnc1` as the molecule, how does the Potency read?
**A.** inactive

**Q.** With `OCCOCCN1CCN(C2=Nc3ccccc3Sc3ccccc32)CC1` as the molecule, how does the Potency read?
**A.** inactive

**Q.** For `O=C(O)c1ccc2c(c1)C(=O)OC2=O`, which Potency is on record?
**A.** inactive

**Q.** Which Potency does the source give for `CCCCCC(N)=O` here?
**A.** inactive

**Q.** With `CC(=O)Nc1cccc(O)c1` as the molecule, how does the Potency read?
**A.** inactive

**Q.** With `O=C(O)[C@H](O)[C@@H](O)[C@H](O)[C@H](O)CO` as the molecule, how does the Potency read?
**A.** inactive

**Q.** Which Potency does the source give for `CCCCC(CC)COC(=O)C(C#N)=C(c1ccccc1)c1ccccc1` (stereo not given) here?
**A.** 48.6 µM (active) and 18.8 µM (active)

**Q.** For `O=C(O)CC(C(=O)O)C(CC(=O)O)C(=O)O` (stereo not given), which Potency is on record?
**A.** inactive

**Q.** Which Potency does the source give for `Nc1cc([N+](=O)[O-])ccc1O` here?
**A.** 54.5 µM (active) and 60.8 µM (active)

**Q.** Which Potency does the source give for `CCCCCCCCCCCCCCCO` here?
**A.** 24.5 µM (active) and inactive

**Q.** For `CC(C)(C)[C@@H](O)[C@@H](Cc1ccc(Cl)cc1)n1cncn1`, which Potency is on record?
**A.** inactive

**Q.** With `CN(C)CCC(c1ccccc1)c1ccccn1` (stereo not given) as the molecule, how does the Potency read?
**A.** inactive

**Q.** For `CCCCC(CC)COC(=O)CS` (stereo not given), which Potency is on record?
**A.** inactive

**Q.** With `CSCCC=O` as the molecule, how does the Potency read?
**A.** inactive

**Q.** For `CC1CCC(C(C)C)C(O)C1` (stereo not given), which Potency is on record?
**A.** inactive

**Q.** For `CCCCC(CC)CO` (stereo not given), which Potency is on record?
**A.** inactive

**Q.** With `COc1ccc(Cl)cc1C(=O)NCCc1ccc(S(=O)(=O)NC(=O)NC2CCCCC2)cc1` as the molecule, how does the Potency read?
**A.** inactive

**Q.** With `CCc1ccc(CCOc2ccc(CC3SC(=O)NC3=O)cc2)nc1` (stereo not given) as the molecule, how does the Potency read?
**A.** inactive

**Q.** With `O=c1[nH]nnc2ccccc12` as the molecule, how does the Potency read?
**A.** inactive

**Q.** For `CCc1cccc(C)c1N`, which Potency is on record?
**A.** inactive

**Q.** With `OCc1cccnc1` as the molecule, how does the Potency read?
**A.** inactive

**Q.** Which Potency does the source give for `CC(=O)Nc1ccccc1` here?
**A.** inactive

**Q.** For `Cc1occc(=O)c1O`, which Potency is on record?
**A.** inactive

**Q.** For `CC[C@H](C)C(=O)O[C@H]1C[C@@H](C)C=C2C=C[C@H](C)[C@H](CC[C@@H]3C[C@@H](O)CC(=O)O3)[C@H]21`, which Potency is on record?
**A.** 69.6 µM (active)

**Q.** Which Potency does the source give for `CCC(O)OCCCOC` (stereo not given) here?
**A.** 5.59 µM (active) and inactive

**Q.** Which Potency does the source give for `CCOC(=O)NNc1nncc2ccccc12` here?
**A.** inactive

**Q.** For `CC(=O)CC(=O)Nc1ccccc1C`, which Potency is on record?
**A.** inactive

**Q.** Which Potency does the source give for `C=C(C)C(=O)OCCOCCOCCOC(=O)C(=C)C` here?
**A.** inactive

**Q.** With `Oc1cccc2ccccc12` as the molecule, how does the Potency read?
**A.** inactive
